Compounds with a hit are over-represented: about 7.3% of the library has one in this group of screens.
KinaseGlo FLuc: blocks Kinase-Glo luciferase, a counter-screen artifact; Q27757; Kinase-Glo luciferase, ATP luminescence, 8 min; Potency, µM (series often up to 38.3 µM), for inactives: at the highest dose activity change, negative = inhibition, usual class: inhibitors; 200,000 compounds, 0.28% hits; also: % is scaled to controls: 0 for no effect and ±100 for the full control effect; nearly all actives have a fitted effect of over 60% in size
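Substrate mix (final 50 mM imidazole pH 7.2, 50 mM KCl, 7 mM MgCl2, 10 uM ATP, 0.01% Tween 20, 0.05% BSA) plus pin-tool compound, then Kinase-Glo detection mix; 8 min ambient, luminescence read.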
ELG1 genotox: inducers of genotoxicity in HEK293T ELG1-luciferase cells | HEK293T ELG1-luciferase reporter, luminescence, 16 h | Potency, µM (highest dose often 46 µM), inactives show top-dose activity change, positive = activation, most hits filed as activators | 330,000 compounds, 1.3% hits | AID 504466; also: % of control where 0% means no effect; nearly all actives have a fitted effect of over 60% in size
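Reporter readout depends on ELG1 protein level, which increases with genetic stress. After 16 hr compound exposure at 37 °C, luciferase activity was quantified using ONE-Glo.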
NPC1 promoter act: activates the NPC1 promoter. Huh7 NPC1 promoter luciferase reporter, 24 h. Potency, µM (top dose mostly 9.22 µM), without a hit: top-dose activation, usual class: activators. 320,000 compounds, 2.4% hits; also: % of control where 0% means no effect; nearly all actives have a fitted effect of over 60% in size
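Stably transfected Huh7 (NPC1 promoter→luciferase), 1500 cells/well in Opti-MEM + 10% FBS, 2 h settle, then compound 24 h at 37 °C. Luminescence after 10 min with Amplite reagent.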
SMN2 splice enh: enhancers of SMN2 splice variant expression; 210,000 compounds, 2.8% hits; Potency, µM (doses to about 46.1 µM), for inactives: at the highest dose activity change, positive = activation, actives largely listed as activators; AID 1458; HEK293 SMN2-luciferase splicing reporter, luminescence, 30-36 h; also: % of control where 0% means no effect; nearly all actives have a fitted effect of over 55% in size
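HEK293 cells carry an SMN2 […]–luciferase reporter in which exon 7 inclusion puts luciferase in frame. Cells were plated 10-12 h before compound addition, then incubated 30-36 h at 37C. ONE-Glo luminescence was read; sodium butyrate at 4.5 mM final served as control.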
Rab9 promoter act: activators of Rab9 promoter; Huh7 Rab9 promoter-luciferase reporter, luminescence, 24 h; 320,000 compounds, 2.8% hits; AID 485297; Potency, µM (titrated, usually from 9.22 µM), for the others: at the highest dose activation, negative = inhibition, hits mostly activators; also: % of control where 0% means no effect; nearly all actives have a fitted effect of over 60% in size
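Rab9 promoter-driven luciferase in stably transfected Huh7 cells; 1500 cells/well rested 2 h, exposed to compound in DMSO for 24 h at 37 °C, 5% CO2. Luminescence read 10 min after adding luciferase reagent at ambient temperature.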
FLuc modulator: counter-screen for miR-21 project: firefly luciferase inhibitors or activators; purified FLuc, Km substrates, luminescence inhibition; 360,000 compounds, 6.9% hits; Potency, µM (highest dose often 57.5 µM), for the others: at the top dose activity change, negative = inhibition, usual class: inhibitors;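 also: plate controls were vehicle for no effect and reference inhibitor for full effect; nearly all actives have a fitted effect of over 55% in size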
Target sequence (P08659 whole entry, looked up): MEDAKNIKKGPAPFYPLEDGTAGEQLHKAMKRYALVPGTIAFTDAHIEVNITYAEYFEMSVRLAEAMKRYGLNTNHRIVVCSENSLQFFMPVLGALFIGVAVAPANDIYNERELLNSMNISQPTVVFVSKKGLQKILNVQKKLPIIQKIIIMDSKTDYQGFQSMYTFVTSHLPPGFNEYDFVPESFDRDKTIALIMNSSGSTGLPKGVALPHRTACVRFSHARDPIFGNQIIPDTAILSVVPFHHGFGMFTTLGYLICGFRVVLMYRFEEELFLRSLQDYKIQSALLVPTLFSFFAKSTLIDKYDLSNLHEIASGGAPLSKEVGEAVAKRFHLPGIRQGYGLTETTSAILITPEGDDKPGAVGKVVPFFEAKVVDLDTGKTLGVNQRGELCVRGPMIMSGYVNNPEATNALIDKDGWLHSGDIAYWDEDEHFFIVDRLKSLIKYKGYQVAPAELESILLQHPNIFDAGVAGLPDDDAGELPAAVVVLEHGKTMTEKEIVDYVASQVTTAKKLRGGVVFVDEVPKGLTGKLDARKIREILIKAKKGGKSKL
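Purified P. pyralis luciferase, 10 nM final, with Km-level 10 uM D-luciferin and 10 uM ATP in 50 mM Tris acetate pH 7.5, 10 mM Mg acetate, 0.01% Tween-20, 0.05% BSA; 6-point qHTS titration about 60 µM downward; luminescence read.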
Numbers without * were called inactive; ? = inconclusive; . = no result shown; [ ] = remark or other dose. Calls follow the shape of the dose curve; as a rule, active = well fitted curve in the direction sought with a large enough effect; inconclusive = small, poorly fitted or top-dose-only effect, or another doubt; inactive = no such curve, though single readings can be large; an effect the other way counts as inactive or inconclusive. Potency is read from the fitted curve at half-maximal effect.

SMILES | KinaseGlo FLuc | ELG1 genotox | NPC1 promoter act | SMN2 splice enh | Rab9 promoter act | FLuc modulator
CCOC(=O)c1c(C)c(-c2ccccc2)n(CC(=O)NCc2cccc(OC)c2)c1C | . | . | . | 5% | . | -2%
COc1cc(OC)cc(C(=O)Nc2ccc(-c3nc4ccccc4s3)c(C)c2)c1 | . | . | . | . | . | -8%
Cc1ccccc1N1CCN(S(=O)(=O)c2nnc(NC(=O)c3ccc(C(C)C)cc3)s2)CC1 | . | . | . | . | . | 24µM*
CN(C)c1ccc(-c2nc(N(C)Cc3ccco3)c3ccccc3n2)cc1 | -7% | . | . | 10µM* | . | .
O=C(Nc1ccccc1)c1csc(-c2ccccc2)n1 | 0% | 8% | 12% | 2% | 16% | 21µM*
O=C(Nc1ccccc1-c1nc2ccccc2s1)c1ccco1 | 10% | 0% | 2% | -30% | 13% | -1%
COc1cccc(NC(=O)c2ccc(NC(=O)C(C)(C)C)cc2)c1 | -4% | 14% | ? | 13µM* | ? | 9.5µM*
COc1ccc(-c2ccc(SCC(=O)Nc3cc(C)on3)nn2)cc1OC | 1% | 1% | 11% | . | ? | -8%[2.3 µM]
C=CCc1ccc(OCCCOc2ccc(C(=O)O)cc2)c(OC)c1 | 0% | 3% | 15% | 15% | 5% | 11µM*
COc1ccc(CNC(=O)c2ccc(CNS(=O)(=O)c3ccc(F)cc3)cc2)cc1 | . | . | . | . | . | 0%
COc1ccc2ccc(Oc3ncccn3)cc2c1 | 0% | 15% | 9% | 18% | ? | -24%
C=CCSc1ncc(-c2ccccc2)cn1 | -4% | 15% | 24% | 11% | 26% | 15µM*
Cc1ccccc1NC(=O)c1cnc2sc(N3CCCC3)nn2c1=O | . | . | . | . | . | 0%
NNC(=O)c1ccc2nc(-c3ccc(Br)cc3)cn2c1 | -2% | ? | 0.4µM* | 11µM* | 0.5µM* | 9.5µM*
O=C(O)c1ccc(OCc2ccccc2)c(Cl)c1 | -4%[7.66 µM] | . | . | -6%[9.22 µM] | . | .
COC(=O)c1ccc(NC(=O)Nc2ccccc2C)cc1 | -3% | 5% | ? | -21% | ? | 4.8µM*
CC1CSc2nc3sc4c(c3c(=O)n21)CCCC4 (configuration not stated) | 7% | 7% | 16% | -14% | 22% | ?
COc1ccc(C(=O)Nc2cccc(C(=O)N3CCCCC3)c2)cc1 | . | 2% | 14% | . | 11% | 15µM*
Cc1ccc(C)c(CN2C(=O)c3ccccc3S(=O)(=O)c3ccc(C(=O)N(C)C4CCCCC4)cc32)c1 | . | . | . | -27% | . | -1%
COc1ccc(NC(=O)CCSc2ccc(F)cc2)cc1 | . | ? | ? | . | 3.5µM* | 15µM*
Cc1ccc(N2CCN(C(=O)c3cn(C)c4ccc(S(=O)(=O)N5CCCC5)cc4c3=O)CC2C)cc1 (configuration not stated) | . | . | . | -7% | . | 0%
Cc1cc(/C=C2/C(=O)NN(c3ccccc3)C2=O)c(C)n1-c1ccc(O)cc1 | -11% | ? | ? | -77% | 2.5µM* | 0.15µM*
CCN(CC)S(=O)(=O)c1nnc(NC(=O)c2ccc(C)cc2)s1 | . | . | . | . | . | -16%
Fc1ccc(C2=CC(c3ccc(F)cc3)n3c(nc4ccccc43)N2)cc1 (configuration not stated) | . | . | . | . | . | 11µM*
CCCc1noc(-c2ccc(-c3ccccc3)cc2)n1 | -9% | ? | 1.6µM* | ? | 1.6µM* | 1.5µM*
SMILES | KinaseGlo FLuc | ELG1 genotox | NPC1 promoter act | SMN2 splice enh | Rab9 promoter act | FLuc modulator
CN(C)c1ccc(C2Nc3cccc4cccc(c34)N2)cc1 | . | ? | ? | . | ? | 17µM*
O=[N+]([O-])c1cccnc1NCCNc1ncc(C(F)(F)F)cc1Cl | -2% | ? | 3.5µM* | 13µM* | 2.2µM* | 11µM*
Cc1ccc(C)n1-c1nnc(N2CCCC(C(=O)Nc3ccccc3Br)C2)s1 (configuration not stated) | . | . | . | 4% | . | 7%
CCOC(=O)c1c(C)[nH]c(CCC(=O)NCCCN2CCN(c3ccccc3F)CC2)c1C | . | . | . | . | . | 1%
Clc1ccc(Br)cc1-c1nc(-c2ccncc2)no1 | -2% | 21µM* | 2% | ? | 22% | ?
Cc1ccc(-n2nc3ccc(NC(=O)/C=C/c4ccco4)cc3n2)cc1 | 16% | ? | ? | 14µM* | ? | ?
COC(=O)c1ccccc1S(=O)(=O)N1CCc2nc(-c3ccccc3)c3c(c2C1)CO[C@@H](C)C3 | -7%[7.66 µM] | . | . | -4%[9.22 µM] | . | .
O=[N+]([O-])c1cccc(-c2cn3ccccc3n2)c1 | -5% | 1% | -4% | . | -3% | -1%
CCC(=O)Nc1sc(C(=O)Nc2ccccc2F)c(C)c1C(=O)OC | -3% | -1% | 0% | . | 0% | 7.6µM*
Cc1nnc2ccc(-c3ccc(NS(=O)(=O)c4ccc(F)cc4F)cc3)nn12 | . | 21µM* | -4% | . | -4% | 0%
Cc1cc(C(=O)Nc2sc3c(c2C#N)CCCCC3)cs1 | -4% | 0.82µM* | ? | 11µM* | 1.1µM* | 0.95µM*
O=C(COC(=O)c1ccc(F)cc1F)c1ccc[nH]1 | . | 3% | 1% | . | -3% | 19µM*
O=C(CCN1CCN(CCO)CC1)Nc1ccc(C2CCCC2)cc1 | -1% | 2% | -9% | -17% | -3% | 4%
COCCn1c(C)cc(C(=O)COC(=O)CCN2C(=O)c3ccccc3C2=O)c1C | -1% | 1% | 0% | 5% | -3% | ?
Cc1ccc(CNC(=O)NC2COc3ccccc3C2)cc1 (configuration not stated) | . | . | . | . | . | -2%
Cc1cc(C(=O)COc2ncnc3sccc23)c(C)n1C1CC1 | 0% | ? | ? | 7% | ? | -13%
COc1cccc(NC(=O)CCc2nc(-c3cc(OC)c(OC)c(OC)c3)no2)c1 | . | . | . | -4% | . | -8%
O=C(CSc1ncnc2scc(-c3ccccc3)c12)Nc1ccc(C(=O)O)cc1 | . | 5% | -40% | . | 9% | 21µM*
Brc1ccc2oc(-c3ccn[nH]3)cc2c1 | . | ? | 2.2µM* | . | 2.5µM* | 3µM*
COc1ccc(NC(=S)NC(=O)/C=C/c2ccccc2)cc1 | . | 0% | 1% | . | 11% | 7%
O=C(OCCN1CCOCC1)c1ccc2c(c1)OCCO2 | -3% | . | . | ? | . | 24µM*
N#Cc1c(N)nc2c(c1N)CC(COc1ccccc1)O2 (configuration not stated) | -3% | ? | 2.8µM* | . | 4.5µM* | 17µM*
